# Laboratory results: PubChem BioAssay
# A number with no mark means an inactive call. Activity calls are given as the source filed them. Unless noted, no stated cut-off is given here; in the data, active means inhibition above about 30%; inactive means the rest.
# Key:
# [1] = target: Protein phosphatase methylesterase 1 (Homo sapiens) (UniProt Q9Y570); assay: PME-1 inhibitor activity retest, confirmation, biochemical, fluorescence polarization, FP-Rh probe, triplicate (AID 2171;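 active means inhibition above the hit cutoff set in the earlier primary screen, cut at about 27% in these data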;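 further: 0% = enzyme with DMSO and 100% = wells lacking PME-1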); settings: recombinant PME-1, FP-Rh probe fluorescence polarization; at 5.9 µM; active compounds read high
# Chain of Protein phosphatase methylesterase 1 (Homo sapiens) (Q9Y570 whole entry, looked up, the tested form may be a part): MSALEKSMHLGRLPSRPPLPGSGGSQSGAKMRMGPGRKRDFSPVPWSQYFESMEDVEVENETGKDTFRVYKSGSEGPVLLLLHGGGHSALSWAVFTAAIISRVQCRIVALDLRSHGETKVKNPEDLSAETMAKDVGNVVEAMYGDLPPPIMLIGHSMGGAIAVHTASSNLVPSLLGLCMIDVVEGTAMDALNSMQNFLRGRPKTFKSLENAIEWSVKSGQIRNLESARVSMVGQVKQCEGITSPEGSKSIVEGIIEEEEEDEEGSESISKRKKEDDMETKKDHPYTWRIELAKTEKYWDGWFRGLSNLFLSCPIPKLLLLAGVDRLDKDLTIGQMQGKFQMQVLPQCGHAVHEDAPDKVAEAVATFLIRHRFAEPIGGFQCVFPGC
# [2] = target: Nuclear receptor coactivator 3 (Homo sapiens) (UniProt Q9Y6Q9); assay: SRC3 coactivator transcriptional activity inhibitors, confirmation, cell-based, luminescence, quadruplicate (AID 588792;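 active means mean inhibition over 43.08%, the solvent-only control mean plus 3 SD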;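 further: 0% = DMSO treated cells and 100% = gossypol at 36 µM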); settings: HEK293 GAL4-SRC3 luciferase reporter, at 3.6 µM, active compounds read high
# Chain of Nuclear receptor coactivator 3 (Homo sapiens) (Q9Y6Q9 whole entry, looked up, the tested form may be a part): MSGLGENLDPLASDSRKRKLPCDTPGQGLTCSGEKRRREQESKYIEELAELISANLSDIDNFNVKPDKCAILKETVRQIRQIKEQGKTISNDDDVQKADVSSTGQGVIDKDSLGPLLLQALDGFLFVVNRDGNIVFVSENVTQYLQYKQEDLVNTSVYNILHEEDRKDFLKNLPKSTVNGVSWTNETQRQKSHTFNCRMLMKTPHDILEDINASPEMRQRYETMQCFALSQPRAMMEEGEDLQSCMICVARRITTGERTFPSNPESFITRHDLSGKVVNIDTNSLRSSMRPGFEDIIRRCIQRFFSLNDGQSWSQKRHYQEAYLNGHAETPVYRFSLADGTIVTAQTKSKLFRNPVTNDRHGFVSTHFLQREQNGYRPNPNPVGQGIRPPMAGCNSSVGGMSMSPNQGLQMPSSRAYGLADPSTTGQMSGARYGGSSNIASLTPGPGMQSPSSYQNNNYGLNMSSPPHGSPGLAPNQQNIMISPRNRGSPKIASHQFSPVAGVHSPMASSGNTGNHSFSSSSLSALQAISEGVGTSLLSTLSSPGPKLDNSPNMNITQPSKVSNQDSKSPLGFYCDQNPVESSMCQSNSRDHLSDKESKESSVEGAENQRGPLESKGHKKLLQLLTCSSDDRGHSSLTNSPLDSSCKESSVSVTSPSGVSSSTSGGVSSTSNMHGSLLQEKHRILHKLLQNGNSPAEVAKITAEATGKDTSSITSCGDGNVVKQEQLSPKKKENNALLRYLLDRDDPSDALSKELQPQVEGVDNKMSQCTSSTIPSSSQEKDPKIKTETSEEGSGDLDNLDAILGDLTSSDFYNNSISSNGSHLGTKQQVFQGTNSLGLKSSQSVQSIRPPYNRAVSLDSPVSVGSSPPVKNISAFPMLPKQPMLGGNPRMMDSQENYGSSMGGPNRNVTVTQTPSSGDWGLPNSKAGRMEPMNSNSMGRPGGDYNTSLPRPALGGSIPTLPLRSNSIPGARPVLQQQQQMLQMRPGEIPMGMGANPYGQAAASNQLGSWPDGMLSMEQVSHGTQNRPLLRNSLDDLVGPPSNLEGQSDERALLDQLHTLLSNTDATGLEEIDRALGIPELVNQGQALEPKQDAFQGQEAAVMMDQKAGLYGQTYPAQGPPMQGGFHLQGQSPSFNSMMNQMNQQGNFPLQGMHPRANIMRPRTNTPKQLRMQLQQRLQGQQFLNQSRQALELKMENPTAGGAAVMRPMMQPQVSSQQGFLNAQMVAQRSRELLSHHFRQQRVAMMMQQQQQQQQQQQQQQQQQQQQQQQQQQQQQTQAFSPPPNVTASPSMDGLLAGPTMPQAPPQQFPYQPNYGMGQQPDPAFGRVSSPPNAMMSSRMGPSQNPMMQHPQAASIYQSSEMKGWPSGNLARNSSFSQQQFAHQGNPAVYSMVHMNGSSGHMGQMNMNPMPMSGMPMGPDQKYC
# [3] = system: transactivating tegument protein VP16 (Human herpesvirus 1), Gal4-VP16 luciferase reporter; assay: VP16 transactivation inhibitors, counter-screen for SRC3 inhibitor project, cell-based, luminescence, high throughput (AID 588794); settings: mammalian cells, VP16-driven luciferase reporter luminescence; at 3.6 µM; active compounds read high
# [4] = target: Nuclear receptor coactivator 1 (Homo sapiens) (UniProt Q15788); assay: SRC1 coactivator transcriptional activity inhibitors, confirmation, cell-based, luminescence, quadruplicate (AID 588820;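 active means mean inhibition above 46.68%, the untreated control wells mean plus 3 SD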;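 further: 0% = DMSO wells and 100% = gossypol 36 µM treated wells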); settings: HEK293 GAL4-SRC1 luciferase reporter, at 3.6 µM, active compounds read high
# Chain of Nuclear receptor coactivator 1 (Homo sapiens) (Q15788 whole entry, looked up, the tested form may be a part): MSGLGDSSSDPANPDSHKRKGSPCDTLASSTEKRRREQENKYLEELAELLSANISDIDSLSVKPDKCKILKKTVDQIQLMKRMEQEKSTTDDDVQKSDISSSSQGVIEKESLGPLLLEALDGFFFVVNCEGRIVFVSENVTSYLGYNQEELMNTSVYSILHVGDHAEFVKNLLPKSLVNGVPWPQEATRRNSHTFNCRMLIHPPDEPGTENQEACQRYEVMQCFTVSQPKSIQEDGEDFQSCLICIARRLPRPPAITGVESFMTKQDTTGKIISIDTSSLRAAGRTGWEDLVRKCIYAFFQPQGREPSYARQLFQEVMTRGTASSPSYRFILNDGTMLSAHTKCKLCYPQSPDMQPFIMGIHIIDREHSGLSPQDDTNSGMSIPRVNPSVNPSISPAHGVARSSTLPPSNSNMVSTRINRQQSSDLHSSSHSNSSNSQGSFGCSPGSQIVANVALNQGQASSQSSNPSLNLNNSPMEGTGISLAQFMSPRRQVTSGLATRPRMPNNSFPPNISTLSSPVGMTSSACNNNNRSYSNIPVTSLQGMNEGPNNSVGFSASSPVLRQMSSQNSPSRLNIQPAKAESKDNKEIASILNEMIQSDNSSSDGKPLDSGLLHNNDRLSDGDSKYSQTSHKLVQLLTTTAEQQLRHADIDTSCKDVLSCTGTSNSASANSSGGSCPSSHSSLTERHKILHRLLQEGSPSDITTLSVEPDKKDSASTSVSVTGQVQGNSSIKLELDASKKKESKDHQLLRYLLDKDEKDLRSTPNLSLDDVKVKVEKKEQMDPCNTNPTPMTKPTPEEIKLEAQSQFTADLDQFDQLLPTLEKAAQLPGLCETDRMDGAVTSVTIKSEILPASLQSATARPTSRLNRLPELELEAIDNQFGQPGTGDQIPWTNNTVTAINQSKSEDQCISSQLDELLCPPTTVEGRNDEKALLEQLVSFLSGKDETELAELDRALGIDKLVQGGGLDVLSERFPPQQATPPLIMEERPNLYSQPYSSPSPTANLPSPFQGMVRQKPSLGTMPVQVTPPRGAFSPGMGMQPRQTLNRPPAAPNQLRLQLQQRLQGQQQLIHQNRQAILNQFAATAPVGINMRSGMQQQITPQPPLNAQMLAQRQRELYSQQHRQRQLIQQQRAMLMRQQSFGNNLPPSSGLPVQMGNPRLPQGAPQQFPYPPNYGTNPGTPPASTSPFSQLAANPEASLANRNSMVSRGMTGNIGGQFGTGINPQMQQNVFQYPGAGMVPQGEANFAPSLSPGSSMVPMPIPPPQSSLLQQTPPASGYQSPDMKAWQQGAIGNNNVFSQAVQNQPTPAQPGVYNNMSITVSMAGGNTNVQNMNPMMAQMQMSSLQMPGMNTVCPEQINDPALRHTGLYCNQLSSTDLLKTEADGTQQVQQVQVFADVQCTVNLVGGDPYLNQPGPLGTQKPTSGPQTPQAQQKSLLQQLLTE
# [5] = VP16 transactivation inhibitors, counter-screen for SRC1 inhibitor project, cell-based, luminescence, high throughput (AID 588824; in the data active means inhibition above about 25%); settings: cell-based VP16 transactivation luciferase luminescence; at 3.6 µM; active compounds read high
# [6] = system: transactivating tegument protein VP16 (Human herpesvirus 1); assay: VP16 transactivation reporter inhibitors, counter-screen for SRC2 inhibitor project, cell-based, luminescence, single concentration (AID 652007; in the data active means inhibition above about 36%); settings: cell-based VP16 transactivation luciferase reporter, at 8.9 µM, active compounds read high
# [7] = target: Nuclear receptor coactivator 2 (Homo sapiens) (UniProt Q15596); assay: SRC2 coactivator transcriptional activity inhibitors, confirmation, cell-based, luminescence, HEK293, triplicate (AID 652008;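 active means mean inhibition above 46.5%, the solvent-only control mean plus 3 SD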;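 further: 0% = DMSO-treated cells and 100% = Gossypol at 36 µM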); settings: HEK293 GAL4-SRC2 luciferase reporter, at 8.9 µM, active compounds read high
# Chain of Nuclear receptor coactivator 2 (Homo sapiens) (Q15596 whole entry, looked up, the tested form may be a part): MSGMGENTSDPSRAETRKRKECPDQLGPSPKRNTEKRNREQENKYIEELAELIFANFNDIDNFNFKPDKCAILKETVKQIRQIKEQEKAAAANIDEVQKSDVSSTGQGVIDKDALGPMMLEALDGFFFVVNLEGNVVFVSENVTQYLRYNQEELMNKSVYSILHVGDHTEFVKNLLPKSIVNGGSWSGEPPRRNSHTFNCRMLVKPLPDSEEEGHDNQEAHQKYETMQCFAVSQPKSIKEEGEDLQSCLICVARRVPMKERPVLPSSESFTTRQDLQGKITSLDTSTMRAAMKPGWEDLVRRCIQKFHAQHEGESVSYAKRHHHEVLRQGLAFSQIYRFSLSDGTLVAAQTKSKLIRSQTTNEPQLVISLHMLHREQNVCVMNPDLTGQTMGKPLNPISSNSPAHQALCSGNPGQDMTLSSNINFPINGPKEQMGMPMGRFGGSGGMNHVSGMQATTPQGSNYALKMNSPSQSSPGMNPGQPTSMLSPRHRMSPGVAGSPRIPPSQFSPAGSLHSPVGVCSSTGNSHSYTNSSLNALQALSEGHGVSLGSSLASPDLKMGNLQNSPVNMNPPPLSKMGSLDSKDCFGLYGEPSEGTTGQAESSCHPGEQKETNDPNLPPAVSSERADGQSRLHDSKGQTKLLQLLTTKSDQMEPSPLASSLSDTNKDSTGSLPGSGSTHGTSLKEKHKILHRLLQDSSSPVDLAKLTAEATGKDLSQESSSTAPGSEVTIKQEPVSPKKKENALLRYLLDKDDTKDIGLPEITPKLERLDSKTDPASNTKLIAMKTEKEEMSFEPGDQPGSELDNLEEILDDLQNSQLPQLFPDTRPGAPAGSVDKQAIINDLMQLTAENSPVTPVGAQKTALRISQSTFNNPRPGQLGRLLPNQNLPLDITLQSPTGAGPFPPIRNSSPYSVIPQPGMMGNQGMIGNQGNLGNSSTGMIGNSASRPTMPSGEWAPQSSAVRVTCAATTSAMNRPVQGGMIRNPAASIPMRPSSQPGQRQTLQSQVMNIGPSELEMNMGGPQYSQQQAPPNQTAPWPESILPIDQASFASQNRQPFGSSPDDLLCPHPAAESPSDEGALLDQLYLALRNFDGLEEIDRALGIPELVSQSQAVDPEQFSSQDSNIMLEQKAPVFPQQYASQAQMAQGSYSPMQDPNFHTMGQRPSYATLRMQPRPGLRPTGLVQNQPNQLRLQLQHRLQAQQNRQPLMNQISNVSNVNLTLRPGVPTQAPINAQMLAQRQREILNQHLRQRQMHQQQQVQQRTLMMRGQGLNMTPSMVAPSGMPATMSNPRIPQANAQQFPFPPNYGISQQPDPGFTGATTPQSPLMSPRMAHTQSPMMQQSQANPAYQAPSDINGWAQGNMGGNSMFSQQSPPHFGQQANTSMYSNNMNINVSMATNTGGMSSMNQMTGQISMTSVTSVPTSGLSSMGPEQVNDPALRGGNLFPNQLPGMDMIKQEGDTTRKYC
# [8] = StAR promoter reporter inhibitors, counter-screen for LRH-1 inverse agonist project, cell-based, luminescence, high throughput (AID 651611; in the data active means inhibition above about 28%); settings: StAR promoter luciferase reporter counterscreen, at 3.6 µM, active compounds read high
# [9] = target: Nuclear receptor subfamily 5 group A member 2 (Homo sapiens) (UniProt O00482); assay: LRH-1 (NR5A2) inverse agonists, retest, confirmation, cell-based, luminescence (AID 651613; in the data active means inhibition above about 42%;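 further: HEK293T cells co-transfected with LRH-1 and StAR promoter luciferase reporter; 0% = vehicle wells and 100% = parental cells lacking receptor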); settings: cell-based LRH-1 luciferase reporter, inverse agonism; at 3.6 µM; active compounds read high
# [10] = target: Steroidogenic factor 1 (Homo sapiens) (UniProt Q13285); assay: SF1 (NR5A1) inverse agonists, counter-screen for LRH-1 inverse agonist project, cell-based, luminescence, high throughput (AID 651614; in the data active means inhibition above about 44%;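 further: cells cotransfected with StAR promoter reporter and SF1 expression vector; 0% = vehicle on cells with receptor and 100% = vehicle on cells lacking receptor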); settings: cell-based SF1 luciferase reporter, at 3.6 µM, active compounds read high
# [11] = VP16 transactivation reporter inhibitors, counter-screen for LRH-1 inverse agonist project, cell-based, luminescence, high throughput (AID 651615; in the data active means inhibition above about 33%); settings: Gal4-VP16 luciferase reporter cells, at 3.6 µM, active compounds read high
compound,measurement,setting,value
CN1/C(=C\C=C\C2=[N+](C)c3ccc4ccccc4c3C2(C)C)C(C)(C)c2ccccc21,inhibition,[1],79.1% (active)
O=C1C(=O)c2ccccc2-c2ccccc21,inhibition,[1],42.8% (active)
same,inhibition,[2],97.1% (active)
same,inhibition,[3],95.2% (active)
same,inhibition,[4],95.1% (active)
same,inhibition,[5],93.5% (active)
same,inhibition,[6],96.5% (active)
same,inhibition,[7],98.8% (active)
Cc1nc2c(=O)n(C)c(=O)nc-2n(C)n1,inhibition,[1],33% (active)
same,inhibition,[8],78.3% (active)
same,inhibition,[9],94.5% (active)
same,inhibition,[10],83.4% (active)
same,inhibition,[11],90.8% (active)
same,inhibition,[6],62.6% (active)
same,inhibition,[7],77.8% (active)
O=P(Oc1ccccc1)(Oc1ccccc1)C(O)c1ccc(Cl)cc1 (stereo unspecified),inhibition,[1],59.3% (active)
CCN(CC)S(=O)(=O)c1cc(NC(=O)C(C)N2CC=C(c3ccccc3)CC2)ccc1C (stereo unspecified),inhibition,[1],43.7% (active)
CC(=O)c1ccc2c(c1)C1C(Cl)C(Sc3ccccc3[N+](=O)[O-])CC1C(C(=O)O)N2 (stereo unspecified),inhibition,[1],25.9%
O=c1[nH]c(=S)[nH]c(O)c1N=Nc1ccc(S(=O)(=O)N2CCc3ccccc32)cc1,inhibition,[1],46% (active)
same,inhibition,[8],35% (active)
same,inhibition,[9],49.8% (active)
same,inhibition,[10],47.9% (active)
same,inhibition,[11],7.96%
COc1ccc(-n2nnnc2C(c2cccc3ccccc23)N2CCC(n3c(=O)[nH]c4ccccc43)CC2)cc1 (stereo unspecified),inhibition,[2],-24.1%
same,inhibition,[3],4.21%
Cc1ccc(S(=O)(=O)N2CCCCC2)cc1NC(=O)CN1CC=C(c2ccccc2)CC1,inhibition,[1],85.5% (active)
O=C(CN1CC=C(c2ccccc2)CC1)Nc1c(Cl)cccc1Cl,inhibition,[1],28.2% (active)
NP(=O)(OCCCCc1ccccc1)Oc1ccccc1Cl (stereo unspecified),inhibition,[1],47.4% (active)
Nc1c(C(=O)NCc2ccco2)c2nc3ccccc3nc2n1CCN1CCOCC1,inhibition,[1],7.2%
CCCCn1c(C)c(C(=O)OCC)c2c(CN3CCCC3)c(O)ccc21,inhibition,[1],10.3%
Cc1cc(Br)c(NC(=O)CN2CC=C(c3ccccc3)CC2)c(Br)c1,inhibition,[1],44.9% (active)
NC(Cc1cc(O)c(O)cc1O)C(=O)O (stereo unspecified),inhibition,[1],69.4% (active)
CCN(CCCl)c1cc(CN(C)C)cc(NC(=O)c2ccc(C(=O)Nc3cc(CN(C)C)cc(N(CC)CCCl)c3)cc2)c1,inhibition,[2],94.8% (active)
same,inhibition,[3],92% (active)
CNC(=O)c1cccn(Cc2cccc(C(F)(F)F)c2)c1=O,inhibition,[2],19.5%
same,inhibition,[3],-23.9%
same,inhibition,[4],-26.7%
same,inhibition,[5],-25.9%
Cc1ccc(C[n+]2c(-c3ccc(C)cc3)cc(-c3ccc(C)cc3)cc2-c2ccc(C)cc2)cc1,inhibition,[2],91.3% (active)
same,inhibition,[3],87.9% (active)
same,inhibition,[4],44.1%
same,inhibition,[5],84.7% (active)
O=C1/C(=C/c2ccccc2)C[C@@]2(O)[C@H]3Cc4ccc(O)c5c4[C@@]2(CCN3CC2CC2)C1O5 (stereo partly specified),inhibition,[2],92.8% (active)
same,inhibition,[3],73.1% (active)
same,inhibition,[4],85.4% (active)
same,inhibition,[5],73.2% (active)
COC(=O)C1CN(C#N)N(c2ccc(Cl)cc2)C12c1ccccc1-c1ccccc12 (stereo unspecified),inhibition,[2],13.6%
same,inhibition,[3],33.5% (active)
CC(=NCc1ccc2c(c1)OCO2)c1c(O)n(-c2ccccc2)c(=O)[nH]c1=O,inhibition,[2],-6%
same,inhibition,[3],13.8%
CCCc1nc2ccc(Br)cc2c(=O)n1-c1ccc([N+](=O)[O-])c(C(F)(F)F)c1,inhibition,[2],-13%
same,inhibition,[3],11.2%
same,inhibition,[4],13.3%
same,inhibition,[5],14.8%
CCCCCCCn1c(=O)c(C(=O)Nc2cnccn2)c(O)c2ccccc21,inhibition,[2],-22.1%
same,inhibition,[3],-5.22%
O=c1[nH]c2ccccc2n1C1CCN(C(c2ccnc3ccccc23)c2nnnn2-c2ccc3c(c2)OCCO3)CC1 (stereo unspecified),inhibition,[2],8.29%
same,inhibition,[3],6.76%
same,inhibition,[4],-26.3%
same,inhibition,[5],8.7%
Cc1cc(C)cc(NC2=NCCCS2)c1,inhibition,[2],-10.4%
same,inhibition,[3],1.9%
Cc1cccc(C)c1-n1nnnc1C(c1cc2ccccc2o1)N1CCC(n2c(=O)[nH]c3ccccc32)CC1 (stereo unspecified),inhibition,[2],23.8%
same,inhibition,[3],41.3% (active)
same,inhibition,[4],7.31%
same,inhibition,[5],25.9% (active)
O=c1[nH]c2ccccc2n1C1CCN(C(c2nnnn2Cc2ccccc2)C2CC2)CC1 (stereo unspecified),inhibition,[2],22.8%
same,inhibition,[3],20.9%
O=c1[nH]c2ccccc2n1C1CCN(C(c2ccccc2)c2nnnn2-c2ccc3c(c2)OCCO3)CC1 (stereo unspecified),inhibition,[2],41.3%
same,inhibition,[3],14.1%
same,inhibition,[4],-15.1%
same,inhibition,[5],16.1%
O=c1[nH]c(=O)n(CCC2=CCCCC2)c(O)c1C=NC1CCN(Cc2ccccc2)CC1,inhibition,[2],-0.53%
same,inhibition,[3],36.4% (active)
CCn1nc(/C=C/c2ccccc2)nc2c(=O)n(C)c(=O)nc1-2,inhibition,[2],39.2%
same,inhibition,[3],9.67%
Cc1ccc(N=C(/N=C(\N)N[N+](=O)[O-])Nc2ccc(C)cc2)cc1,inhibition,[2],-0.99%
same,inhibition,[3],1.74%
CC1=CC2OC3CC4OC(=O)C=CC=CC(=O)OCCC(C)C(O)C(=O)OCC2(CC1O)C4(C)C31CO1 (stereo unspecified),inhibition,[2],98% (active)
same,inhibition,[3],96.8% (active)
same,inhibition,[4],96.8% (active)
same,inhibition,[5],95.6% (active)
O=c1[nH]c2ccccc2n1C1CCN(C(CCc2ccccc2)c2nnnn2C2CCCC2)CC1 (stereo unspecified),inhibition,[2],23.4%
same,inhibition,[3],7.82%
same,inhibition,[4],-2.66%
same,inhibition,[5],10.8%
